Measurements taken from PubChem BioAssay AID1688 (National Center for Advancing Translational Sciences (NCATS), 2009).
Out of some 220,000 compounds screened, about 2,400 (1.1%) were called active. Entries that show only a call come without a potency. Roughly 7% stayed inconclusive and do not appear here. The sample holds actives, similar compounds and a random draw of the others, so the mix is not that of the screen. The call rests on the fitted dose curve; in most records, active means well fitted inhibition curve with a large enough effect; inconclusive means small, poorly fitted or top-dose-only effect, or effect the other way; inactive means no such curve, though single readings can be large or run the other way.

Test: qHTS Multiplex Assay to Identify Dual Action Probes in a Cell Model of Huntington: Aggregate Formation (GFP); further: nearly all actives have a fitted effect of over 60% in size
Details: PC12 HttQ103-GFP aggregates, Acumen cytometry, 40 h; series mostly up to 9.22 µM
Summary of the method: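 Ecdysone-promoter PC12 model expressing HTT exon 1 Q103 fused to GFP, induced by tebufenozide at 100 nM final. Compounds titrated; aggregates sized 1–25 µm scored on a 488 nm laser cytometer.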
Potency means the concentration at half of the fitted maximal effect.

SMILES	Potency
C/C(=N\NC(=O)CNC(=O)C(c1ccccc1)c1ccccc1)c1ccc(C)cc1	12.6 µM (active)
COc1ccc(C(=O)NC(=S)NNC(=O)CCc2ccccc2)cc1	inactive
FCOC(C(F)(F)F)C(F)(F)F	inactive
CCN(CCNC(=O)C1=C(C)C(=O)OC12CCC(C)CC2)c1ccccc1 (centres undefined)	inactive
CCc1ccc2nc(Nc3ncc(C(C)=O)c(C)n3)nc(C)c2c1	inactive
NC(=O)[C@H]1CC2(CC(c3cccc(NC(=O)[C@H]4CCC(=O)N4)c3)=NO2)CN1C(=O)c1ccccc1C(=O)c1ccccc1 (some centres undefined)	inactive
COC(=O)[C@@H]1CC2=CC(=O)CC[C@]2(C)[C@@]23O[C@@H]2C[C@@]2(C)[C@@H](CC[C@@]24CCC(=O)O4)[C@H]13	inactive
O=C(Cc1c(F)cccc1Cl)Nc1ccc(-n2cnnn2)cc1	inactive
CCN(CC)S(=O)(=O)c1ccc(N(C)CCc2ccc(OC)c(OC)c2)nc1	inactive
CCN(CC)S(=O)(=O)c1ccc(N(C)Cc2ccc(C(F)(F)F)cc2)nc1	10 µM (active)
O=C(Nc1cccc(C(F)(F)F)c1)c1cnccn1	inactive
COc1ccccc1Oc1ccc(S(=O)(=O)Nc2cccnc2)cc1	11.2 µM (active)
COc1ccc(N(Cc2ccccc2)S(=O)(=O)c2cccc(C(=O)O)c2)cc1	inactive
COc1ccc(-c2cc(C(F)(F)F)nc(SCC(=O)Nc3ccc4c(c3)OCO4)n2)cc1OC	inactive
O=S(=O)(Nc1ccccn1)c1ccc(Oc2ccccc2)cc1	inactive
Cc1nc2ccccc2c(C)c1C(=O)c1ccc(F)cc1	7.94 µM (active)
CC(C)/C=N/NC(=O)c1cc(Br)ccc1O	8.91 µM (active)
COc1ccc(C(C)=O)cc1COc1ccc(Cl)c(C)c1	inactive
CN(C)c1ccc(/C=C/C(=O)c2ccc(O)cc2)cc1[N+](=O)[O-]	inactive
O=C(N/N=C/c1ccccc1O)/C(=C/c1ccccc1)CCO	7.94 µM (active)
COc1cc(NC(=O)c2ccccc2NS(=O)(=O)c2ccc(Cl)s2)cc(OC)c1	3.98 µM (active)
O=C(O)c1ccc(NC(=O)C2CCCCC2)cc1	inactive
COC(=O)c1sccc1NN1C(=O)c2ccccc2C1=O	inactive
CN(C)N=Nc1ccc2nc[nH]c2c1	inactive

SMILES	Potency
COc1cccc(-c2nnc(NC(=O)c3ccc(S(=O)(=O)N(CC(C)C)CC(C)C)cc3)o2)c1	5.01 µM (active)
CC(=O)COc1ccc2c(-c3ccccc3)cc(=O)oc2c1	inactive
O=C(N/N=C/c1ccccn1)c1cccnc1	inactive
CCOC(=O)C1C(c2ccc(OC)c(OC)c2)c2c([nH][nH]c2=O)CC1(C)O (centres undefined)	inactive
CCc1ccc(N(CC)c2ncnc3nc[nH]c23)cc1	10 µM (active)
COC(=O)c1sc(C(F)(F)F)c(-c2ccccc2)c1S(=O)(=O)N(C)C	inactive
O=C(CCCN1C(=O)/C(=C\c2ccco2)SC1=S)Nc1cccc2ccccc12	inactive
O=C(NCCN1CCOCC1)c1ccc2c(c1)N(Cc1ccc(Cl)cc1)CCS2	inactive
OCC(CO)(CO)NCc1ccc(-c2ccccc2)cc1	11.2 µM (active)
S=c1[nH]nc(-c2cc(-c3ccsc3)n[nH]2)n1-c1ccccc1	inactive
O=C(CSc1nc2ccccc2c(=O)n1CCCO)N1CCc2ccccc21	inactive
CC(NC(=S)Nc1ccccc1)C(c1cccs1)N1CCOCC1 (centres undefined)	inactive
CCOC(=O)CN(C(=O)COc1nc(-c2ccccc2)cc(C)c1C#N)c1ccc(F)cc1	inactive
COC(=O)c1ccccc1Sc1c(/C=N/OCc2ccc(Cl)cc2)c(C(F)(F)F)nn1C	inactive
O=C(O)Cc1csc(NC(=O)CSc2nnnn2-c2ccc(O)cc2)n1	inactive
CCOC(=O)N/N=C1\CC(C)S(=O)(=O)c2ccc(Cl)cc21 (centres undefined)	inactive
Cc1ccc(NS(=O)(=O)c2ccc(N/N=C/c3ccccc3OCC(=O)O)c([N+](=O)[O-])c2)c(C)c1	inactive
Cc1c(C)c(C)c2[nH]c(=S)[nH]c2c1C	inactive
COc1ccc(OCC(=O)Nc2cc(C)c(Cl)cc2OC)c([N+](=O)[O-])c1	inactive
COC(=O)C1=C(C)Nc2ncnn2C1c1cccnc1 (centres undefined)	inactive
Clc1ccc2nc(-c3ccccc3)nc(C(Cl)Cl)c2c1	1.41 µM (active)
COC(=O)c1sc2ncccc2c1OCc1ccc(Cl)cc1Cl	inactive
Cc1c(CCC(=O)O)c(=O)oc2cc3occ(-c4ccccc4)c3cc12	inactive
COc1ccc(-c2nc3cc([N+](=O)[O-])ccc3o2)cc1OC	inactive

SMILES	Potency
O=C(CNC(=O)c1ccc(-c2ccccc2)cc1)OCc1ccc(Cl)cc1	inactive
O=C(Nc1nncs1)c1ccccc1NS(=O)(=O)c1cccs1	inactive
O=C(NC(=O)c1ccccc1N1CCCCC1)Nc1ccc(Br)cc1	inactive
CCCC(=O)Nc1nnc(-c2ccccc2)o1	inactive
O=c1[nH]c(N2CCN(Cc3ccc4c(c3)OCO4)CC2)nc2c1CCCC2	inactive
c1ccc2sc(NN=C3CCCC3)nc2c1	inactive
Brc1ccc(C2=CC(c3ccco3)n3ncnc3N2)cc1 (centres undefined)	inactive
COCCOCCn1cnc2ccccc21	inactive
Cn1c(CSCC(=O)Nc2ccccc2)nnc1SCc1ccccc1	inactive
O=C(CS(=O)(=O)c1ccc(C(F)(F)F)cn1)NNC(=O)c1ccccc1	inactive
Clc1ccc2c(c1)C1=C(C(c3ccncc3)O2)C(c2ccc(Br)cc2)n2ncnc2N1 (centres undefined)	12.6 µM (active)
O=C(Nc1cccc(C(F)(F)F)c1)c1cc(Br)cc(Br)c1O	5.01 µM (active)
O=C(O)c1ccc(/C=N/Nc2nc(N3CCCCC3)nc(N3CCCCC3)n2)cc1	inactive
Cc1ccc(Cn2c(SCC(=O)N/N=C/c3ccccc3OCC(=O)O)nc3ccccc32)cc1	inactive
COc1cc(C(F)(F)F)c(C(=O)N(C)c2ccc(Cl)cc2)cn1	inactive
O=C(Nc1nc2ccc([N+](=O)[O-])cc2s1)c1ccncc1	inactive
Cc1ccc2c(c1)c1ncn(CCC3=CCCCC3)c(=O)c1n2C	inactive
O=C1N(c2ccccc2)C(=Nc2ccccc2)SC12CC2	inactive
CCOc1ccc(-n2c(O)c(/C=N/Nc3nnc(C)c(=O)[nH]3)c3ccccc3c2=O)cc1	inactive
CCOc1cccc(C(=O)Nc2cccnc2)c1	inactive
CC(=O)c1cccc(NC(=O)Nc2ccc(C)cc2)c1	inactive
Cc1onc(-c2ccccc2)c1C(=O)N1CCOCC1	inactive
Cc1ccc2c(c1)c1ncn(Cc3ccc(F)cc3)c(=O)c1n2C	inactive
Cc1cccc(C)c1NC(=O)NC1=CCCN1C	inactive

SMILES	Potency
COc1cc(/C=N/Nc2nc3ccccc3s2)ccc1O	inactive
CC1Cc2ccccc2N1S(=O)(=O)c1ccc(Cl)nc1 (centres undefined)	inactive
O=C(N/N=C\c1cccc(Br)c1)c1ccccc1-n1cccc1	inactive
CCOC(=O)N1CCN(C(=O)c2ccc(S(=O)(=O)c3ccc(C)cc3)c(NC(C)=O)c2)CC1	inactive
COc1ccc(NC(=S)NCCNC(C)=O)cc1	inactive
Oc1c(Cl)cc(Cl)c(Cl)c1Cc1c(O)c(Cl)cc(Cl)c1Cl	5.62 µM (active)
Cc1cccc(NC(=O)CSc2nnc(CCNC(=O)OC(C)(C)C)o2)c1C	inactive
O=C(c1ccco1)N1CCN(CCOc2ccccc2)CC1	inactive
CN1C(=O)c2ccc(NC(=O)C3CCCCC3)cc2C1=O	inactive
COc1ccc(-c2cc(C(F)(F)F)nc(SCCC(=O)NCc3ccco3)n2)cc1	inactive
CCOC(=O)C1=C(N)N2C(=O)C(C)SC2=C(C(=O)OCC)C1c1cc(OC)c(OC)c(OC)c1 (centres undefined)	inactive
COc1ccc(NC(=S)Nc2ccccc2Cl)cn1	inactive
CCOC(=O)N1CCN(C(=O)C2CCN(Cc3ccc(OC)cc3OC)CC2)CC1	inactive
Cc1ccc(-n2[nH]c(C)c(/C=N/NC(=O)c3cccc([N+](=O)[O-])c3)c2=O)cc1C	5.01 µM (active)
O=[N+]([O-])C(=c1ccc2c(c1)N1C3=C(CCCC3)CC3CCCCC31N=2)[N+](=O)[O-] (centres undefined)	inactive
O=C(O)CC1(CC(=O)Nc2cccc(C(F)(F)F)c2)CCCC1	inactive
CC(Oc1ccc2ccccc2c1)C(=O)NNC(=S)NC(=O)c1ccco1 (centres undefined)	11.2 µM (active)
CN(C(=O)CCn1c(=S)oc2ccccc21)C1CCCCC1	inactive
Cc1cc2ncn(CCCCOc3ccccc3)c2cc1C	11.2 µM (active)
CCCCSc1nc2ccccc2[nH]1	inactive
CCOC(=O)C1CCN(c2ncnc3c2oc2ccc(Br)cc23)CC1	inactive
Cc1ccc(-c2ncc(Cl)cc2-c2ccc(S(C)(=O)=O)cc2)cn1	inactive
COC(=O)c1cc(S(=O)(=O)N2CCC(C(N)=O)CC2)oc1C	inactive
COC(c1ccccc1)(c1ccccc1)C(Oc1nc(C)cc(C)n1)C(=O)O (centres undefined)	inactive

SMILES	Potency
COc1ccc(NC(=O)C2=NNC(=O)CC2)cc1S(=O)(=O)N1CCCCC1	inactive
CSc1nc(C)cc(SC(C(C)=O)C(=O)Nc2ccccc2)n1 (centres undefined)	inactive
Brc1ccc2c(c1)[C@H]1OCC[C@H]1[C@@H](c1cccs1)N2	inactive
O=C(Nc1cccc(Cl)c1)Nc1ccccc1NS(=O)(=O)c1cccs1	11.2 µM (active)
CC(C)OCCCNc1ncnc2c1[nH]c1ccc(F)cc12	2.24 µM (active)
CCOC(=O)N1CCN(C(=O)c2ccc3c(c2)N(Cc2ccc(C)cc2)CCS3)CC1	11.2 µM (active)
Cc1ccccc1Nc1c(-c2ccccc2)nc2ncccn12	inactive
O=C(C[n+]1cc(-c2ccc(Cl)c(Cl)c2)n2c1CCC2)c1cccs1	inactive
CCOC(=O)CSc1nc(C)c(Oc2ccc(Cl)cc2Cl)c(=O)[nH]1	inactive
CCC(=O)Nc1ccc(C(=O)Nc2cccc(OC)c2)cc1	inactive
CC(C)Cc1ccc(S(=O)(=O)N2CCN(C(=O)c3ccco3)CC2)cc1	10 µM (active)
COc1ccc(C2(C#N)CCC(C(=O)O)CC2)cc1OC1CCCC1 (centres undefined)	inactive
Cc1cnc(NC(=O)CSc2c(Cl)cccc2Cl)s1	inactive
Cc1cc(C(=O)CSc2nc(N)cc(=O)[nH]2)c(C)n1Cc1ccco1	inactive
Cc1ccc(C(=O)NNc2ncnc3ccccc23)cc1	inactive
O=C(Nc1cnn(Cc2ccc(Cl)cc2)c1)C1CCCC1	0.794 µM (active)
COCCNC(=O)c1snc2ccc(Cl)cc12	10 µM (active)
COc1ccc(CCN2C(=O)CC(N3CCC(C(N)=O)CC3)C2=O)cc1OC (centres undefined)	inactive
O=C(CN1C(=O)c2cccc3cccc(c23)C1=O)N1CCCCC1	inactive
COc1ccc(SCCN2CCN(CC(C)C)CCC2=O)cc1	inactive
C/C(=N\NC(=O)Cc1ccc(F)cc1)c1ccc(F)cc1	inactive
Cc1c(NC(=O)C(=O)N/N=C/c2cccs2)c(=O)n(-c2ccccc2)n1C	inactive
CC(C)(C)c1cc(P(=O)(c2ccccc2)c2ccccc2)ccc1O	inactive
